# In publication PMC7862700, “An all-to-all approach to the identification of sequence-specific readers for epigenetic DNA modifications on cytosine”:
# Assays:
# Test in all cases: DAPPL (digital affinity profiling via proximity ligation, sequencing); 10 mM Tris-HCl pH 7.5, 50 mM NaCl, 1 mM DTT, 4% glycerol, room temperature, 30 min; GST-TFs on glutathione beads, 16-mer random dsDNA library, 0.1% formaldehyde crosslink after washing; high values mean tight binding
# FEV = biological target: T1, FEV (Homo sapiens, UniProt Q99581 1-238); details: protein: recombinant; tags: N-terminal GST; dsDNA, one strand shown
# T1 sequence: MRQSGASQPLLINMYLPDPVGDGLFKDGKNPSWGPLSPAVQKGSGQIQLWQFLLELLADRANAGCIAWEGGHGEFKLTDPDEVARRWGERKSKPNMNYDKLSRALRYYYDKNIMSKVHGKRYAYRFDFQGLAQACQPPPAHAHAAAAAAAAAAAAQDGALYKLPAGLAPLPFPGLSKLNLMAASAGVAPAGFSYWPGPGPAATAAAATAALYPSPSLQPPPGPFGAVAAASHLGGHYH
# Procedure, shortened: (§1)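 Human transcription factors fused to GST were expressed in yeast, captured on glutathione beads, given DNA barcodes and pooled with a GST-only negative control. Pools were incubated with 200 nmole of a 16-mer random double-stranded DNA library in Tris/NaCl/DTT/glycerol buffer at room temperature for 30 min. They were then washed, crosslinked with 0.1% formaldehyde, proximity-ligated (BsaI/T4 ligase, 1 h, 37 °C), PCR-amplified and sequenced on an Illumina NextSeq500. Binding signal is each 6-mer's read frequency for a factor divided by its frequency for the GST control.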
# ETV5 = ETV5 (Homo sapiens, UniProt P41161 1-510); details: protein: recombinant; tags: N-terminal GST; dsDNA, one strand shown
# Procedure, shortened: as §1
# HSF1 = HSF1 (Homo sapiens, UniProt Q00613 1-529); details: protein: recombinant; tags: N-terminal GST; chain copies: 3; dsDNA, one strand shown
# Procedure, shortened: as §1
# SPIC = biological target: T2, SPIC (Homo sapiens, UniProt Q8N5J4 1-248); details: protein: recombinant; tags: N-terminal GST; dsDNA, one strand shown
# T2 sequence: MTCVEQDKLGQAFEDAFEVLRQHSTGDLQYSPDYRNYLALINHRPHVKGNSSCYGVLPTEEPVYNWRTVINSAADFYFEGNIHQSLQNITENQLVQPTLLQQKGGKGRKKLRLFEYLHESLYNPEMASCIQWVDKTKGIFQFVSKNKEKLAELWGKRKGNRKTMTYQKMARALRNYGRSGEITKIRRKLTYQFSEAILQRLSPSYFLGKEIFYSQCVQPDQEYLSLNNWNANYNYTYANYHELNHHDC
# Procedure, shortened: as §1
# ELF4 = ELF4 (Homo sapiens, UniProt Q99607 1-663); details: protein: recombinant; tags: N-terminal GST; dsDNA, one strand shown
# Procedure, shortened: as §1
# ELK4 = biological target: T3, ELK4 (Homo sapiens, UniProt P28324-2 1-405); details: protein: recombinant; tags: N-terminal GST; dsDNA, one strand shown
# T3 sequence: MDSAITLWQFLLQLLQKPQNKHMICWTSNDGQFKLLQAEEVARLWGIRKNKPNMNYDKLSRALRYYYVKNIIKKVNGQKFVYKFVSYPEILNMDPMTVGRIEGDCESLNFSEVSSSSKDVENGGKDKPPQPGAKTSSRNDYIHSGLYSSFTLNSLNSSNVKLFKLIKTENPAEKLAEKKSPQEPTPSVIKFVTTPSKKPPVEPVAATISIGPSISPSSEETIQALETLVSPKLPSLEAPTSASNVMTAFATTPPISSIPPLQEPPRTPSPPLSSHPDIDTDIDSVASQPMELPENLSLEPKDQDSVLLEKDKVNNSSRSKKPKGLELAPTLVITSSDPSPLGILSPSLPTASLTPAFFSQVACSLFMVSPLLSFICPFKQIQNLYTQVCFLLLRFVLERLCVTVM
# Procedure, shortened: as §1
# ETV2 = biological target: T4, ETV2 (Homo sapiens, UniProt O00321 1-342); details: protein: recombinant; tags: N-terminal GST; dsDNA, one strand shown
# T4 sequence: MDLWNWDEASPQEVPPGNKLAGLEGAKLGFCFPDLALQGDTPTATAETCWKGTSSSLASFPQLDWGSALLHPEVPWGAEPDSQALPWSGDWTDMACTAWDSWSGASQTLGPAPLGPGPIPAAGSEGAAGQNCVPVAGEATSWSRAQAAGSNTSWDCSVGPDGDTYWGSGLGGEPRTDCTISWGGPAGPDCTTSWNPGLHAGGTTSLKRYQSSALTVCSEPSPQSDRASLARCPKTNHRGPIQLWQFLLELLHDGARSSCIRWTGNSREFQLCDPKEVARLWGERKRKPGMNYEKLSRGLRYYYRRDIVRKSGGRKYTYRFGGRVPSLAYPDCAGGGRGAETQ
# Procedure, shortened: as §1
# ELF3 = biological target: T5, ELF3 (Homo sapiens, UniProt P78545 1-371); details: protein: recombinant; tags: N-terminal GST; dsDNA, one strand shown
# T5 sequence: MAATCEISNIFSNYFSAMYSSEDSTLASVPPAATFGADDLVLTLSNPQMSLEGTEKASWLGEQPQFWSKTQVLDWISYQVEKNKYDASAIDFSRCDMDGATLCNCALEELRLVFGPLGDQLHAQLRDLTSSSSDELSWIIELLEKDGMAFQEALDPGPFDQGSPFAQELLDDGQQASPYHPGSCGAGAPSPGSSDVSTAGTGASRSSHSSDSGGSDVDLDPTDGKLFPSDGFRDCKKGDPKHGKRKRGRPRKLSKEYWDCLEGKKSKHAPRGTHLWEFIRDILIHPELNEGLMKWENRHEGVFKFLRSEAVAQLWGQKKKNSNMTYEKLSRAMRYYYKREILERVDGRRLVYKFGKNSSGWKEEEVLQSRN
# Procedure, shortened: as §1
# CRX = CRX (Homo sapiens, UniProt O43186 1-299); details: protein: recombinant; tags: N-terminal GST; dsDNA, one strand shown
# Procedure, shortened: as §1
# ETV1 = ETV1 (Homo sapiens, UniProt P50549 1-477); details: protein: recombinant; tags: N-terminal GST; dsDNA, one strand shown
# Procedure, shortened: as §1
# ERF = biological target: T6, ERF (Homo sapiens, UniProt P50548 1-548); details: protein: recombinant; tags: N-terminal GST; dsDNA, one strand shown
# T6 sequence: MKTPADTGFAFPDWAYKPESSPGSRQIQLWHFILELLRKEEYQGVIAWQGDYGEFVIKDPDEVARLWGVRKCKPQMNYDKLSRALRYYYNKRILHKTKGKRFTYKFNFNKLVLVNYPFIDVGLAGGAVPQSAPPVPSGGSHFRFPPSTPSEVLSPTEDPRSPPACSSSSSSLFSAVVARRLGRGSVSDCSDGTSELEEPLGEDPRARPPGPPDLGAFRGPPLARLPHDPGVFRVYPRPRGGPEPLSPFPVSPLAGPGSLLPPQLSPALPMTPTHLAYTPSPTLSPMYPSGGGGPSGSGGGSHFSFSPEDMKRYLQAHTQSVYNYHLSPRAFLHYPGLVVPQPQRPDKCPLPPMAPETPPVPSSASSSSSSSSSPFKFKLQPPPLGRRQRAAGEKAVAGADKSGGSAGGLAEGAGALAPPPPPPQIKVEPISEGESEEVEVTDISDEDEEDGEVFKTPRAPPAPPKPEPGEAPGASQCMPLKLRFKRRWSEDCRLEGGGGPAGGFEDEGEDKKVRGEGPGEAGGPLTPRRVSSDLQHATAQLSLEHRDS
# Procedure, shortened: as §1
# ETV3L = biological target: T7, ETV3L (Homo sapiens, UniProt Q6ZN32 1-361); details: protein: recombinant; tags: N-terminal GST; dsDNA, one strand shown
# T7 sequence: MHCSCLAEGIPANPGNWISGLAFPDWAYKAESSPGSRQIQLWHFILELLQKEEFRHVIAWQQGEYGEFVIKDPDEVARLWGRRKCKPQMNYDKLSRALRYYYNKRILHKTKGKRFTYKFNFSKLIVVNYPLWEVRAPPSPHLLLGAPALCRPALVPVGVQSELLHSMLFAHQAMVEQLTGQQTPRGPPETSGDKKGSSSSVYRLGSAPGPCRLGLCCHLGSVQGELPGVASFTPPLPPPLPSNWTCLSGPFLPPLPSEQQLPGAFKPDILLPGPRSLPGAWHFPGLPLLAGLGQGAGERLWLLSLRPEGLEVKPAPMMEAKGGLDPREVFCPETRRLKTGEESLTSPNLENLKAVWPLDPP
# Procedure, shortened: as §1
# ETS2 = biological target: T8, ETS2 (Homo sapiens, UniProt P15036 1-469); details: protein: recombinant; tags: N-terminal GST; dsDNA, one strand shown
# T8 sequence: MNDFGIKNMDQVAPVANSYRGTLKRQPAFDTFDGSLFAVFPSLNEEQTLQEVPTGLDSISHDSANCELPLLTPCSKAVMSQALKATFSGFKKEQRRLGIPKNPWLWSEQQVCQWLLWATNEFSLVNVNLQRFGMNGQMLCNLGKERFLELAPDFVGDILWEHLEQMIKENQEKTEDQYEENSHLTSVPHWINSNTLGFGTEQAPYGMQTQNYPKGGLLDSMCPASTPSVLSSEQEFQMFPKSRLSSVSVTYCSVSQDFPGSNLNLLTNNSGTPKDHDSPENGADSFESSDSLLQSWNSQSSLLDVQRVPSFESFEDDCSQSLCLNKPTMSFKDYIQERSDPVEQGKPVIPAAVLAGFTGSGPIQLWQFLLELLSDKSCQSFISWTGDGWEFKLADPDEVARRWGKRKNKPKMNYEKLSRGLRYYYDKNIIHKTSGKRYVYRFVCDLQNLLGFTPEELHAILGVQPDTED
# Procedure, shortened: as §1
# SPDEF = biological target: T9, SPDEF (Homo sapiens, UniProt O95238 1-335); details: protein: recombinant; tags: N-terminal GST; dsDNA, one strand shown
# T9 sequence: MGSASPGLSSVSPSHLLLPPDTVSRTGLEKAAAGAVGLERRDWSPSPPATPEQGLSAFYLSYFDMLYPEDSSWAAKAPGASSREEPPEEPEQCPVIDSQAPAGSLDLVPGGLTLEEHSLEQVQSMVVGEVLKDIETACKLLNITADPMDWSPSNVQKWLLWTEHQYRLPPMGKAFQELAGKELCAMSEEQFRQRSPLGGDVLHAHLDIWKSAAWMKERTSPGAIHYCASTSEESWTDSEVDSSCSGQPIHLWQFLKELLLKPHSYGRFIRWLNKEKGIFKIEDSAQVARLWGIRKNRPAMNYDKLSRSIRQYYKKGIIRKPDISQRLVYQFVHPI
# Procedure, shortened: as §1
# ETV7 = biological target: T10, ETV7 (Homo sapiens, UniProt Q9Y603 1-341); details: protein: recombinant; tags: N-terminal GST; dsDNA, one strand shown
# T10 sequence: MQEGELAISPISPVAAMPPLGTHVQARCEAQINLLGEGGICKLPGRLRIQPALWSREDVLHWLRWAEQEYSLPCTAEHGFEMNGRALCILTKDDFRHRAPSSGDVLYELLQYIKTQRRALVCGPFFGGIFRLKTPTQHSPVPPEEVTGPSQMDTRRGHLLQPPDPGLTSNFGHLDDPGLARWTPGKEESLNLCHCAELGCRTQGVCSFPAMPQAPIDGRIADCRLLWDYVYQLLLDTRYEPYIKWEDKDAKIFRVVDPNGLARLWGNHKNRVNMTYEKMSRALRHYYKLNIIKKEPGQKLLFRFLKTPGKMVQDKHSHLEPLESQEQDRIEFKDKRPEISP
# Procedure, shortened: as §1
# ELF5 = biological target: T11, ELF5 (Homo sapiens, UniProt Q9UKW6-2 1-255); details: protein: recombinant; tags: N-terminal GST; dsDNA, one strand shown
# T11 sequence: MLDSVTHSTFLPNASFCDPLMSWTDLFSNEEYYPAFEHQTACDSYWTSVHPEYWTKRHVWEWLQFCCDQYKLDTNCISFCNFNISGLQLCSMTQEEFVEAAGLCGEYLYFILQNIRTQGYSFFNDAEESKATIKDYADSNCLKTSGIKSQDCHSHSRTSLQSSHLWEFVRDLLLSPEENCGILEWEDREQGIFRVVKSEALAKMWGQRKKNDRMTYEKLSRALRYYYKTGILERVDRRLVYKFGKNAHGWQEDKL
# Procedure, shortened: as §1
# ETV3 = biological target: T12, ETV3 (Homo sapiens, UniProt P41162-2 1-143); details: protein: recombinant; tags: N-terminal GST; dsDNA, one strand shown
# T12 sequence: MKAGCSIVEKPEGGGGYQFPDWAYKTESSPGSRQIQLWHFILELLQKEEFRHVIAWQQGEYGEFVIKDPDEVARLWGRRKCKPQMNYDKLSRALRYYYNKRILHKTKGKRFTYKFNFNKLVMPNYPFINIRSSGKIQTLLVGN
# Procedure, shortened: as §1
# ETV6 = ETV6 (Homo sapiens, UniProt P41212 1-452); details: protein: recombinant; tags: N-terminal GST; dsDNA, one strand shown
# Procedure, shortened: as §1
# Chain of ETV6 (P41212 whole entry): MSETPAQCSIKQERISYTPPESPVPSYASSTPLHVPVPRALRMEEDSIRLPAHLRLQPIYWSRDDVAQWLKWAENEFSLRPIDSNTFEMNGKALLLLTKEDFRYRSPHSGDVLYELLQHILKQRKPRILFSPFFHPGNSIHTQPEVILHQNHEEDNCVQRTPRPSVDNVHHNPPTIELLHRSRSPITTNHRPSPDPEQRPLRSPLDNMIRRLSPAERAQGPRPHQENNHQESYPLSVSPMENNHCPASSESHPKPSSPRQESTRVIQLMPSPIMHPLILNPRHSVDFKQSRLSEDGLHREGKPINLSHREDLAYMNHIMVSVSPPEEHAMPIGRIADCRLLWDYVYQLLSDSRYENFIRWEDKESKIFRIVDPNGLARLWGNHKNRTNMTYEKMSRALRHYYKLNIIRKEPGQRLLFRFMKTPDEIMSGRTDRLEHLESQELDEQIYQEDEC
# Chain of CRX (O43186 whole entry): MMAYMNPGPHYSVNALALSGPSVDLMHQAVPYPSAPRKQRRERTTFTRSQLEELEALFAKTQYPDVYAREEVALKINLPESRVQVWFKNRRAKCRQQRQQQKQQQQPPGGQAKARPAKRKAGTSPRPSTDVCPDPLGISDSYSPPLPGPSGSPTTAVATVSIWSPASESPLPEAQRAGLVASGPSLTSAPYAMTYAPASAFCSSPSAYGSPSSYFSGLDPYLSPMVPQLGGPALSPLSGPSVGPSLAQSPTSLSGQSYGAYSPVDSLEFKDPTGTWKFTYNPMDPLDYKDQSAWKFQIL
# Chain of ETV1 (P50549 whole entry): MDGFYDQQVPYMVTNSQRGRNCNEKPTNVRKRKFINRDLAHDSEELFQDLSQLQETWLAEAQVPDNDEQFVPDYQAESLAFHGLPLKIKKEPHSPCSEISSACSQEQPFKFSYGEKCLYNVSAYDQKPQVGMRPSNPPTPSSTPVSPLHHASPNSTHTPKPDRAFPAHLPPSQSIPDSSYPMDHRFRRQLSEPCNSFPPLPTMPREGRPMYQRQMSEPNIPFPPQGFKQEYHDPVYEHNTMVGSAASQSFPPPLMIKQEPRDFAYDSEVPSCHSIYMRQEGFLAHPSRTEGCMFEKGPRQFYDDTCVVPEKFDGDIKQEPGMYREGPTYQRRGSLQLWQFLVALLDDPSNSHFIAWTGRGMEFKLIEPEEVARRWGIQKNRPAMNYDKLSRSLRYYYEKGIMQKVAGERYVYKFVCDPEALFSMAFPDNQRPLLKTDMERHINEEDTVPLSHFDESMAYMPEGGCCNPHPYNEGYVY
# Chain of ELF4 (Q99607 whole entry): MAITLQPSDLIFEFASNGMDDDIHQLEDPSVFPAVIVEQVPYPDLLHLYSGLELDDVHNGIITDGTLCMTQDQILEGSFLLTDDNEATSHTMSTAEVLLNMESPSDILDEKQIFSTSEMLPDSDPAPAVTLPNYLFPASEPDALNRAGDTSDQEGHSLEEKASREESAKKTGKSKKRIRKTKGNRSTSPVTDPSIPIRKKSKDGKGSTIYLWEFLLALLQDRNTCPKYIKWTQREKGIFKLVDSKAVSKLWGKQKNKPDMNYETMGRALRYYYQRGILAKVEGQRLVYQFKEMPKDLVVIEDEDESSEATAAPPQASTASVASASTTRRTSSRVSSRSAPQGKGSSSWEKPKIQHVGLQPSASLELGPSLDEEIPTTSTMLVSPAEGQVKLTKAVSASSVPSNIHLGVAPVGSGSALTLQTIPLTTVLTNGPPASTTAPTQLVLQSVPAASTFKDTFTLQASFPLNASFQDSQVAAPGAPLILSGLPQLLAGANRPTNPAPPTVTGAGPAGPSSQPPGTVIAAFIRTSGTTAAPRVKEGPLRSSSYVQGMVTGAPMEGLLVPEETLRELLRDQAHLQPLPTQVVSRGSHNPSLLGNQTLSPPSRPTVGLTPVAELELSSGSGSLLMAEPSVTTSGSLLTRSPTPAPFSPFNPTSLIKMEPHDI
# Chain of HSF1 (Q00613 whole entry): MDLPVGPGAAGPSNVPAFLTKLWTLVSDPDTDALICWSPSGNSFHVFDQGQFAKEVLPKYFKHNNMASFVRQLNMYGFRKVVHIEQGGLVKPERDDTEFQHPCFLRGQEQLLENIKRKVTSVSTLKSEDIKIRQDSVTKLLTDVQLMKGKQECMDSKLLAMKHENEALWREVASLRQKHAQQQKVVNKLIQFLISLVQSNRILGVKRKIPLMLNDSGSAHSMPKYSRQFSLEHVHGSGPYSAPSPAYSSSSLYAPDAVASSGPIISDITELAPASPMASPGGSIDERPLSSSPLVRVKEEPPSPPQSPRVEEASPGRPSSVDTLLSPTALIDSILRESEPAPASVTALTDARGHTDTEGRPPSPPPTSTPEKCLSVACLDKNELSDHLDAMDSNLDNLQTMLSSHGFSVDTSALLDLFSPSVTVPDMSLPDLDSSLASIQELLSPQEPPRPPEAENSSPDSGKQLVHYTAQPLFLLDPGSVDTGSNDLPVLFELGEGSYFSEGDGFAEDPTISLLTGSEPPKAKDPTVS
# Chain of ETV5 (P41161 whole entry): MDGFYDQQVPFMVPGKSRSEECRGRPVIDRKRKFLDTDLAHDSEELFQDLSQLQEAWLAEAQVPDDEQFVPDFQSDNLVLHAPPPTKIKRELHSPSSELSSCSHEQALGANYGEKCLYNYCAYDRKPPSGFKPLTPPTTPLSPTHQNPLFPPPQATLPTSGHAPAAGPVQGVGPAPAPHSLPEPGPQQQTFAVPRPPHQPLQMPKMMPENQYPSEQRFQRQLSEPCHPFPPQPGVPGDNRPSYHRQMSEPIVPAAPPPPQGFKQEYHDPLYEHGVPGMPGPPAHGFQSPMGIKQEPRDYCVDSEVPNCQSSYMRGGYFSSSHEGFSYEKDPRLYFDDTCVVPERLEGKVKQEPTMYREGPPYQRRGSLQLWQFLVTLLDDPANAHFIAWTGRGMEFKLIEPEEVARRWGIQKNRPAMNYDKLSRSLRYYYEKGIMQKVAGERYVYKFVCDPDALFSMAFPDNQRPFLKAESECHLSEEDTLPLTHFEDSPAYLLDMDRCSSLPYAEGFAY
sequence,measurement,setting,value
TATTCC,binding signal,FEV,"1.61 fold enrichment (6-mer frequency, TF over GST control)"
same,binding signal,ETV5,"1.72 fold enrichment (6-mer frequency, TF over GST control)"
same,binding signal,HSF1,"2.11 fold enrichment (6-mer frequency, TF over GST control)"
same,binding signal,SPIC,"1.74 fold enrichment (6-mer frequency, TF over GST control)"
same,binding signal,ELF4,"1.62 fold enrichment (6-mer frequency, TF over GST control)"
same,binding signal,ELK4,"1.44 fold enrichment (6-mer frequency, TF over GST control)"
same,binding signal,ETV2,"1.68 fold enrichment (6-mer frequency, TF over GST control)"
same,binding signal,ELF3,"1.5 fold enrichment (6-mer frequency, TF over GST control)"
same,binding signal,CRX,"1.77 fold enrichment (6-mer frequency, TF over GST control)"
same,binding signal,ETV1,"1.52 fold enrichment (6-mer frequency, TF over GST control)"
same,binding signal,ERF,"1.49 fold enrichment (6-mer frequency, TF over GST control)"
same,binding signal,ETV3L,"1.73 fold enrichment (6-mer frequency, TF over GST control)"
same,binding signal,ETS2,"1.58 fold enrichment (6-mer frequency, TF over GST control)"
same,binding signal,SPDEF,"1.83 fold enrichment (6-mer frequency, TF over GST control)"
same,binding signal,ETV7,"1.66 fold enrichment (6-mer frequency, TF over GST control)"
same,binding signal,ELF5,"1.99 fold enrichment (6-mer frequency, TF over GST control)"
same,binding signal,ETV3,"1.64 fold enrichment (6-mer frequency, TF over GST control)"
same,binding signal,ETV6,"1.67 fold enrichment (6-mer frequency, TF over GST control)"
